Measurements: PubChem BioAssay (NCI)
About 79,000 compounds went through this panel and 15% of them were active in at least one assay; those are over-represented in the sample as a whole. A number with no mark means an inactive call. The source made the active and inactive calls. Rule as the data show it: active = growth inhibition above about 70%; inactive = the rest.

Test: NCI Yeast Anticancer Drug Screen. Data for the rad14 strain (AID 159);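 also: 0% = growth of vehicle-treated control cultures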
Conditions: S. cerevisiae rad14 strain growth inhibition, active compounds read high
Protocol: Growth inhibition of yeast strains with defined genetic alterations is measured as a screen for potential anti-cancer activity. Selected strains with alterations in DNA damage repair or cell cycle control were exposed to compounds and growth inhibition was measured relative to vehicle treated controls. The strain used in this assay is rad14

Row | SMILES | growth inhibition (at 1.2 µM) | growth inhibition (at 3.7 µM) | growth inhibition (at 11.0 µM) | growth inhibition (at 33.0 µM) | growth inhibition (at 100.0 µM)
1 | BrCC[P+](c1ccccc1)(c1ccccc1)c1ccccc1 | -32% | -52% | -16% | 94% (active) | 97% (active)
2 | c1ccc2c(c1)sc1nc3ccncc3nc12 | 21% | 10% | 11% | 19% | 29%
3 | O=C(Cc1csc2[n+]1C(=O)/C(=C/c1ccc(Cl)cc1)S2)Nc1ccccc1 | 0% | 4% | 10% | 33% | 69%
4 | O=C(CC(=O)n1nc(-c2ccccc2)c(N=Nc2ccccc2C(=O)O)c1-c1ccccc1)Nc1ccc(Cl)cc1 | -1% | 2% | 3% | 3% | 29%
5 | CCOC(=O)c1cnc2c(C(F)(F)F)cccc2c1N=[N+]=[N-] | 3% | 4% | 3% | 52% | 98% (active)
6 | O=Nc1c(NO)ccc2nn(-c3ccccc3)nc12 | 7% | 31% | 97% (active) | 98% (active) | 98% (active)
7 | CCOC(=O)C1=C(C(=O)c2ccccc2)C(c2ccccc2[N+](=O)[O-])C(C(=O)c2ccccc2)=C(C(=O)OCC)N1 | 0% | 2% | 8% | 9% | 29%
8 | C#CCCCc1ccccc1 | -36% | -39% | -31% | -17% | 94% (active)
